Compound activity as filed in PubChem.
RmlC RmlD mix = RmlC and RmlD coupled enzyme inhibitors, primary screen, biochemical, 384-well, compound mixtures, retest; RmlC/RmlD coupled enzyme inhibition, 384-well mixture HTS; 110,000 tested, 0.39% active; inhibition, % at 5.5 µM; in the data active = inhibition above about 30%, passing the limit was not always enough
HIV RNase H inh = HIV-1 RT RNase H inhibitors, primary screen, biochemical, fluorescence. Gag-Pol polyprotein (Human immunodeficiency virus type 1 group M subtype B (isolate …. RT-RNase H RNA/DNA duplex cleavage. inhibition, % at 10 µM. 65,000 tested, 1.9% active; in the data active = inhibition above about 50%
Starred values were filed as active, the others as inactive; x = no result shown. Many of the other results were omitted from the sample, so hits are more common in it than they were.

SMILES	RmlC RmlD mix	HIV RNase H inh
COc1cccc(CNc2ccc(S(=O)(=O)Nc3nccs3)cc2)c1O	-19	14
CCOC(=O)c1cnn(-c2nc(C)nc3sc4c(c23)CCC4)c1N	x	-7
COc1cc(C2CC(=O)N3CN(Cc4ccco4)CSC3=C2C#N)ccc1OCc1ccccc1 (configuration not stated)	7	11
CCOC(=O)N1CCN(C(=O)CCS(=O)(=O)c2ccc(Br)s2)CC1	-11	-26
CCOC(=O)c1c(NC(=O)C(C)S(=O)(=O)c2cn(CC)c3ccccc23)sc2c1CCCC2 (configuration not stated)	-8	x
CCCCCCNC(=O)CCNC(=O)c1cc(OC)c(OC)c(OC)c1	-6	14
S=c1[nH]nc(-c2ccco2)n1-c1cccc2ccccc12	12	54*
N#C/C(C(=O)c1ccccc1)=C1/SC=C(N)N1c1ccccc1	-2	64*
COC(=O)c1sc2nc(N3CCCCC3)c3c(c2c1N)CC(C)(C)N(C)C3	37*	-5
CCn1c(-c2ccc(C)cc2)n[nH]c1=S	5	x
Cc1ccc(-n2c(=O)c(C#N)cc3c(=O)n4ccccc4nc32)cc1	x	-8
CCOC(=O)c1c(N)sc2c1CCC(C)C2 (configuration not stated)	-11	5
N/C(CC(=O)Nc1cccc(C(F)(F)F)c1)=N/O	-18	-5
CCOc1ccc(-c2nc(C#N)c(NCC3CCCO3)o2)cc1 (configuration not stated)	5	x
CCOC(=O)Cn1c(=O)oc2cc(S(=O)(=O)Nc3cc(OCC)ccc3OCC)ccc21	-6	2
CCc1nnc(NC(=O)Cn2c(=O)oc3ccccc32)s1	8	x
COc1cccc(N(CC(=O)Nc2cccc(C(C)=O)c2)S(C)(=O)=O)c1	-7	-3
O=C(CSc1n[nH]c(-c2ccncc2)n1)c1ccccc1	4	-5
C#CCOC(=O)Nc1ccc(=O)n(Cc2c(Cl)cccc2Cl)c1	-1	x
CCCCc1nc2ccccc2c(=O)n1NC(=O)c1c(O)c2c(n(CC(C)C)c1=O)CCCC2	-7	52*
Nc1cc(-c2nc3ncccc3o2)ccc1Cl	44	x
O=C(Nc1ccc(N2CCOCC2)cc1)Nc1ccc2nc(-c3ccco3)c(-c3ccco3)nc2c1	-10	68*
O=C(COc1ccc(Cl)cc1)Nc1ccccc1C(=O)NCc1ccco1	-8	10
N#CC1=C2SCN(Cc3ccco3)CN2C(=O)CC1c1cccc2ccccc12 (configuration not stated)	7	57*
COc1ccc(-c2cc3nc4n(c(=O)c3s2)CCC4)cc1	50*	-44
SMILES	RmlC RmlD mix	HIV RNase H inh
COc1ccc(-c2nc(-c3ccc(NC(=O)c4ccc(Br)o4)cc3)no2)cc1OC	7	-5
CN(c1ccc(C(=O)N2CCN(c3ccc(F)cc3)CC2)cc1)S(C)(=O)=O	-5	-3
O=C(NCc1ccccc1)c1ccc2nc(-c3ccco3)c(-c3ccco3)nc2c1	-17	x
Cc1ccc(C2Oc3ccccc3C3=C2C(c2cccs2)n2ncnc2N3)cc1 (configuration not stated)	12	x
COC(=O)Nc1ccc2c(c1)N(C(=O)CCN1CCN3CCCC3C1)c1ccccc1CC2 (configuration not stated)	x	-6
COC(=O)c1sc2ccccc2c1N	-5	54*
Cc1n[nH]c(C)c1S(=O)(=O)N(CC(=O)N1CCc2ccccc21)c1ccc(C(C)C)cc1	2	51*
CCc1ccc(C2CC(=O)N3CN(c4ccccc4)CSC3=C2C#N)cc1 (configuration not stated)	-6	62*
CCOC(=O)CNc1c(N2CCN(c3ccccn3)CC2)c(=O)c1=O	-14	-7
CSC1=NCCN1C(=O)c1ccc(S(=O)(=O)N2CCCCC2)cc1	-1	-5
O=C(O)c1ccccc1NCN1C(=O)C2CC=C(Cl)CC2C1=O (configuration not stated)	37*	-9
CCCS(=O)(=O)c1nnnn1-c1cccc(OC)c1	-2	55*
COc1ccc(-c2ccc(SCC(=O)N3CCOCC3)nn2)cc1OC	7	0
CCC1Oc2ccc(C)cc2N(CC(=O)N(Cc2ccc(C)o2)C2CC(C)(C)NC(C)(C)C2)C1=O (configuration not stated)	-5	x
CSCC[C@H](NC(=O)CCn1nnc2ccccc2c1=O)C(=O)O	-10	-6
CCc1nnc(NCC(=O)N2CCc3ccccc32)s1	2	55*
Cn1c(=O)c2c(SCc3cccc(C(F)(F)F)c3)nc(-c3ccco3)nc2n(C)c1=O	-10	37
CC(C)c1ccc(C2CC(=O)N3CN(Cc4ccco4)CSC3=C2C#N)cc1 (configuration not stated)	5	59*
Fc1cccc(F)c1CN1CCN(c2ncccn2)CC1	-5	-13
COc1ccc(Cc2nc(C(=O)Nc3ccc(Cl)cc3)cs2)cc1	-2	x
COc1ccc(C2CC(=O)N3CN(c4ccc(C)c(Cl)c4)CSC3=C2C#N)cc1OC (configuration not stated)	-11	18
COc1ccc(OC)c(NC(=O)CN2C(=O)c3ccccc3S2(=O)=O)c1	6	-13
CCOC(=O)c1sc2nc(N3CCCC3)c3c(c2c1N)CC(C)(C)OC3	45*	7
